# A selection: hits, their analogues and other compounds. The true share with any hit is near 12%.
# G9a inh – G9a (human) methyltransferase inhibition | Q96KQ7 | G9a H3K9 monomethylation, AlphaScreen, 2 h | Potency, µM (doses to about 102 µM), inactives show at the highest dose activity, negative = inhibition, most hits filed as inhibitors | 350,000 compounds, 8.8% hits; also: % is scaled to controls: 0 for no effect and ±100 for the full control effect; nearly all actives have a fitted effect of over 75% in size
# Target sequence (Q96KQ7 913-1193 limits assumed): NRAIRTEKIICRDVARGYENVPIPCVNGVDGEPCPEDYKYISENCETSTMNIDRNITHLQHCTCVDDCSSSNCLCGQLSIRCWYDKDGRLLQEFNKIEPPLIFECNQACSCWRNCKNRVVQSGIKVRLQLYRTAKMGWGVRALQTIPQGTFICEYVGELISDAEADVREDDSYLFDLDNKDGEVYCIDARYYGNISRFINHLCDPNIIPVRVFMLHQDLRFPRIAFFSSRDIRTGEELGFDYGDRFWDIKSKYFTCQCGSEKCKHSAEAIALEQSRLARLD
#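 Signal arises when biotinylated H3K9 peptide, once monomethylated, bridges streptavidin donor and antibody-captured acceptor beads. Enzyme at 20 nM was preincubated 15 min with test compounds; peptide 500 nM and SAM 20 uM then reacted for 2 h.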
# BAZ2B block – BAZ2B (human) inhibition; AlphaScreen BAZ2B-H3K14Ac peptide displacement; Potency, µM (doses to about 114 µM), inactives show top-dose activity change, negative = inhibition, actives largely listed as inhibitors; 360,000 compounds, 4.4% hits; AID 504333; Q9UIF8; also: % is scaled to controls: 0 for no effect and ±100 for the full control effect; nearly all actives have a fitted effect of over 60% in size
#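 BAZ2B (50 nM) with biotin-H3(5-23)K14Ac peptide (50 nM) in PBS pH 7.4, 0.01% Tween-20, preformed 30 min, then compound 30 min at room temperature; top concentration 110uM. AlphaScreen streptavidin donor/nickel chelate acceptor beads (10 ug/mL final), 20 min dark, signal read.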
# Sfp PPTase inh – Sfp phosphopantetheinyl transferase inhibition; Q9F4F7; Potency, µM, without a hit: largest response in the series, negative = inhibition, most hits filed as inhibitors; 310,000 compounds, 3.5% hits; AID 1490; Biochemical Sfp PPTase activity, qHTS;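 also: the enzyme is Sfp with the accession as filed and its product quenches rhodamine fluorescence; 0% = enzyme reaction without inhibitor and -100% = no enzyme wells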
#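 Fluorescence-quenching assay with 15 nM Sfp, 5 uM rhodamine-CoA and 12.5 uM BHQ-2-labelled ybbR peptide in pH 7.6 Hepes/MgCl2 buffer. Enzyme was pre-incubated with compound for 15 min at room temperature. Rate was taken from the 30-min fluorescence change (525/598 nm).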
# HP1b chromo inh – blocks HP1-beta chromodomain binding to methylated histone tails; Potency, µM (top dose mostly 114 µM), for inactives: top-dose activity change, negative = inhibition, hits mostly inhibitors; AlphaScreen HP1-beta / biotin-H3K9me3 peptide binding; 390,000 compounds, 0.56% hits; AID 540317; also: nearly all actives have a fitted effect of over 70% in size
# Target sequence (P83916 whole entry, looked up): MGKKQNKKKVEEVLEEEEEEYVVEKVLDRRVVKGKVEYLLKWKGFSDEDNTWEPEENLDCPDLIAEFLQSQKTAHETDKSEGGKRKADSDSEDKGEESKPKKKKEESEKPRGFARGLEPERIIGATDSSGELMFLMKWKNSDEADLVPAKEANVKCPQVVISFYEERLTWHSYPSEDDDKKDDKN
#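 Compound inhibition of the preformed complex between 50 nM HP1-beta and 50 nM biotinylated H3K9me3 peptide was read by AlphaScreen. Buffer was PBS pH 7.4 with 0.01% Tween-20. Incubations ran 30 min at room temperature, with 10 ug/mL donor/acceptor beads.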
# L3MBTL1 inh – inhibitors of human L3MBTL1; Q9Y468; 230,000 compounds, 0.66% hits; Potency, µM (series often up to 57.1 µM), for the others: at the top dose activity, negative = inhibition, hits mostly inhibitors; AlphaScreen L3MBTL1–H3K9me1 peptide binding; AID 485360; also: % is scaled to controls: 0 for no effect and ±100 for the full control effect; nearly all actives have a fitted effect of over 60% in size
#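 L3MBTL1 (50 nM) pre-complexed 30 min with biotinylated H3(1-15)K9me1 peptide (75 nM), then compounds added for 30 min at room temperature; AlphaScreen streptavidin donor/nickel chelate acceptor beads (10 ug/mL final) read after 30 min dark incubation.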
# JMJD2A Tudor inh – JMJD2A Tudor domain (human) inhibition; O75164; AID 504339; Potency, µM (highest dose often 114 µM), for inactives: at the top dose activity change, negative = inhibition, actives largely listed as inhibitors; AlphaScreen JMJD2A-Tudor / H3K4me3 peptide binding; 390,000 compounds, 4.4% hits; also: % is scaled to controls: 0 for no effect and ±100 for the full control effect; nearly all actives have a fitted effect of over 50% in size
# An asterisk follows results filed as active; ? = inconclusive; · = not tested or not shown; ! = a repeat was not active; [ ] = dose if it differs, or a comment. Calls follow the shape of the dose curve; as a rule, active = well fitted curve in the direction sought with a large enough effect; inconclusive = small, poorly fitted or top-dose-only effect, or another doubt; inactive = no such curve, though single readings can be large; an effect the other way counts as inactive or inconclusive. Potency is read from the fitted curve at half-maximal effect.
SMILES,G9a inh,BAZ2B block,Sfp PPTase inh,HP1b chromo inh,L3MBTL1 inh,JMJD2A Tudor inh
CCOc1ccc(-n2c(-c3ccc(OC)cc3)c[n+]3c2CCCCC3)cc1,14.2%[59 µM],0.4%,17.7%,20.1%,12.5%,-1.4%
CCOC(=O)c1sc2nc(CSc3ccccc3)nc(N3CCC(C(N)=O)CC3)c2c1C,-38.4%,-37.9%,?,-4.8%,?,-35.6%
CC(=O)C(C(c1ccccc1)N1CCOCC1)N1CCOCC1 (stereo not given),·,·,·,-23.2%,·,-22.1%
O=C(NC1CCCC1)C(c1ccncc1)N(Cc1ccco1)C(=O)c1ccc(-c2ccccc2)[nH]1 (stereo not given),?,35.5µM*,?,?,·,?
COc1ccc(NC(=O)CN2C(=O)COc3ccc(S(=O)(=O)N4CCCCC4)cc32)cc1Cl,-7.4%[59 µM],-23.2%,·,2.6%,·,-26.4%
O=C(NC(=S)Nc1ccc(N2CCOCC2)c(Cl)c1)c1cccs1,1.1%,35.5µM*,0.7%,-4.7%,-19.8%,?
Cc1cccc(OCc2cc(-c3ccccc3)no2)c1C,399.1%,207.5%,-4.7%,204.6%,·,196.6%
N#Cc1c(=O)c2nc(NCc3ccccc3)ncc2n2ccccc12,-20.6%[12.7 µM],?,3.5%,43.0%,·,50.1µM*
O=C(Nc1ccc2c(c1)OCO2)Nc1ccccc1F,17.2%,-11.2%,11.4%,20.1%,·,7.1%
O=C(NCc1ccc(Cl)cc1)C1CCN(S(=O)(=O)c2ccc3c(c2)CCCN3C(=O)C2CCC2)CC1,7.2%[59 µM],1.3%,·,24.5%[57 µM],·,-4.5%
Cc1ccc(C)c(NC(=O)CSc2nncn3c2cc2sccc23)c1,-30.1%[59 µM],-34.1%,·,34.7%,·,-13.6%
COc1cc(C(=S)N2CCCC2)cc(OC)c1OC,39.8µM*,-19.1%,50.1µM*,5.4%,-4.8%,-18.1%
C=CCN1CCc2cc(O)c(O)cc2C(c2ccccc2)C1 (stereo not given),10µM*,-5.5%,·,9.8%,-14.0%,-24.5%
CCCC[C@]12Cc3cc(C#N)ccc3C(O1)c1c(cc(C)n(Cc3ccccc3)c1=O)O2,7.5%[2.33 µM],-20.2%[22.9 µM],4.9%,·,·,·
COc1ccc(NC(=O)c2cnc3cc(C)ccn3c2=O)c(OC)c1,3.4%[59 µM],-12.6%,·,29.9%,·,-11.3%
CCN1CCN(c2cc(C)c3cc(NC(=S)NCCN(C)C)ccc3n2)CC1,50.1µM*,-0.3%,5.2%,-34.5%,·,-15.1%
C#CCSc1nc2sc3c(c2c(=O)n1-c1cccc(OC)c1)CCN(C(C)=O)C3,?,?,·,-3.3%,·,89.1µM*
COc1ccc(C(=O)N/N=C(\C)c2ccc3c(c2)C2C=CCC2C(c2ccccc2)N3)cc1 (stereo not given),7.94µM*,?,79.4µM*,-9.3%,-14.3%,?
Cc1nn(-c2ccccc2)c2c1C(c1cccs1)C(C#N)=C(N)O2 (stereo not given),35.5µM*,39.8µM*,-10.1%,50.1µM*,·,56.2µM*
CCNc1ccccc(-c2ccc3ccccc3n2)c1=O,21.4%[59 µM],-2.6%,?,12.2%,13.1%,-6.1%
CCOC(=O)N1CCN(c2ncnc3c2[nH]c2ccc(F)cc23)CC1,7.1%[59 µM],-2.8%,19.3%,24.6%,3.1%,3.5%
Cc1sc2nc(CSc3cccc(C(F)(F)F)c3)[nH]c(=O)c2c1C,-31.1%,-3.1%,-4.7%,34.8%,-10.5%,?
O=C(O)CCCCCN1C(=O)C(O)=C(C(=O)/C=C/c2ccccc2)C1c1cccc([N+](=O)[O-])c1 (stereo not given),44.7µM*,?,18.1%,27.5%,1.6%,-17.5%
C=CCCC(=O)Nc1nc(C)c(-c2csc(Nc3ccccc3OC)n2)s1,25.1µM*,?,5.7%,-9.2%,-6.2%,?
COc1cccc(-n2ccnc2SCC(=O)Nc2ccccc2F)c1,-46.1%,25.1µM*,?,?,·,?
SMILES,G9a inh,BAZ2B block,Sfp PPTase inh,HP1b chromo inh,L3MBTL1 inh,JMJD2A Tudor inh
Cn1cc(C(=O)N2CCCCC2)c(=O)c2cc(S(=O)(=O)N3CCCC3)ccc21,16.7%,-16.6%,14.5%,22.1%,·,-16.7%
Cc1[nH][nH]c(=O)c1N=Nc1ccccc1C#N,44.7µM*,?,?,·,·,·
C=CCn1c(SCc2nc3sc(C(=O)O)c(C)c3c(=O)[nH]2)nnc1-c1ccc(C(C)(C)C)cc1,14.1µM*,50.1µM*,28.2µM*,-19.4%,?,28.2µM*
COc1cccc(CN2CCc3[nH]c(=S)[nH]c(=O)c3C2)c1,44.7µM*,-13.4%,-27.5%,46.9%,·,-15.4%
O=C(c1ccc(C(F)(F)F)cc1)N1CCC(=O)N(C(COCc2ccc(C(F)(F)F)cc2)Cc2ccccc2)CC1 (stereo not given),44.7µM*,?,4.5%,44.2%,-7.2%,-5.0%
OC[C@H]1O[C@@](CO)(O[C@H]2O[C@H](CO)[C@@H](O)[C@H](O)[C@H]2O)[C@@H](O)[C@@H]1O,-4.3%[12.7 µM],·,13.1%,·,·,·
CCOc1ccccc1OCC(=O)NCc1ccco1,?,?,-17.1%,14.0%,?,?
CC(=O)c1cc(-c2ccccc2)n(CC(=O)NC(C)(C)C)c1C,-32.2%,50.1µM*,3.4%,9.5%,·,-19.3%
O=C(Nc1cc(Cl)cc(Cl)c1)c1ccc(F)c(S(=O)(=O)N2CCc3ccccc32)c1,-0.5%[59 µM],0.0%,·,24.4%,·,-18.7%
Brc1ccc(OCCOCCN2CCOCC2)cc1,-39.7%[12.7 µM],-3.0%,11.6%,7.5%,·,-12.2%
O=C(Nc1ccc2c(c1)OCO2)NC1(C(F)(F)F)Oc2ccccc2O1,6.31µM*,-21.7%,-7.3%,18.8%,·,-33.7%
CCc1ccc(OCC(=O)Nc2ncn[nH]2)c(Br)c1,-17.8%[59 µM],89.1µM*,·,47.3%,·,-6.0%
CCOc1ccc(OCCC(=O)OCC(=O)N2CCN(S(=O)(=O)c3ccc(C)cc3)CC2)cc1,56.2µM*,-21.2%,·,33.1%,-27.7%,-13.6%
COc1cccc(N/C=C/C(=O)c2ccc(Br)cc2)c1,·,·,·,79.8%,·,6.8%
CN(C)c1ccnc(C(=O)O)c1,4.47µM*,22.4µM*,56.2µM*,1.2%,·,0.708µM*
COc1cc(C(CCN2CCCC(C)C2)c2c(OC)cc(OC)c3c(-c4ccccc4)cc(=O)oc23)cc(OC)c1OC (stereo not given),-38.5%[59 µM],-31.2%,-13.7%,-13.6%,·,?
Cc1ccccc1OCc1ccc(-c2nc(C#N)c(N3CCC(C(N)=O)CC3)o2)o1,10µM*,?,·,-5.4%,·,?
COc1ccc(CC(=O)Nc2sccc2C#N)cc1S(=O)(=O)N1CCOCC1,39.8µM*,-21.8%,·,25.3%,1.6%,-4.1%
Cn1c(SCC(=O)N2CCN(c3ccccc3)CC2)nnc1-c1ccco1,28.3%,-26.2%,-8.0%,34.4%,1.2%,-15.0%
COC(=O)c1ccc(OCC2c3cc(OC)c(OC)cc3CCN2C(=O)c2ccccc2F)cc1 (stereo not given),0.6%[59 µM],-26.6%,·,21.1%,·,-27.8%
NCCCNC(=O)c1ccc(/C=N/O)nc1,2.82µM*,22.4µM*,70.8µM*,1.4%,-29.1%,8.91µM*
Cc1ccc(C)c(N=Cc2cc3c(cc2[N+](=O)[O-])OCO3)c1,?,20µM*,?,44.7µM*,·,50.1µM*
N#CC(=C1CCCC1)c1nc(-c2ccccc2)cs1,?,73.6%,-1.4%,104.3%,28.1%,139.4%
